Assay results published in the supplement of paper PMC10849652.
The full data set covers some 8,800 targets. This sample favours those with a hit. About 0.5% of all pairs of compound and target were hits.

Legend:
Assay in all cases: log2 fold change, soluble protein after heating vs DMSO (PISA); higher = thermal stabilisation; K562 lysate, 10 uM; active = over 0.2 and 3.5 SD of the protein, either way, in both replicates (recomputed)
lapatinib = compound: CS(=O)(=O)CCNCc1ccc(-c2ccc3ncnc(Nc4ccc(OCc5cccc(F)c5)c(Cl)c4)c3c2)o1 [lapatinib]
In short: (§1)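 Quantification was by TMTpro 16plex LC-MS/MS with equalised channel sums, applied to the supernatant after 21,000xg for 90 min. Samples were crude K562 extract at 1 mg/mL protein in PBS pH 7.4 with 1 mM MgCl2, treated with 10 μM compound for 30 min, heated for 3 min across 48°C-58°C, pooled and brought to 0.5% NP-40 at 4°C. Values are log-two fold changes in thermal stability relative to solvent controls, from duplicates.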

pictilisib = compound: CS(=O)(=O)N1CCN(Cc2cc3nc(-c4cccc5[nH]ncc45)nc(N4CCOCC4)c3s2)CC1 [pictilisib]
In short: as §1

crizotinib = compound: C[C@@H](Oc1cc(-c2cnn(C3CCNCC3)c2)cnc1N)c1c(Cl)ccc(F)c1Cl [crizotinib]
In short: as §1

[1] = compound: C[C@H](C1=CC=C(C=C1)C(=O)NC2=C3C=CNC3=NC=C2)N
In short: as §1

duvelisib = compound: C[C@H](Nc1ncnc2nc[nH]c12)c1cc2cccc(Cl)c2c(=O)n1-c1ccccc1 [duvelisib]
In short: as §1

gandotinib = compound: Cc1cc(Nc2cc(CN3CCOCC3)c3nc(C)c(Cc4ccc(Cl)cc4F)n3n2)n[nH]1 [gandotinib]
In short: as §1

tozasertib = compound: Cc1cc(Nc2cc(N3CCN(C)CC3)nc(Sc3ccc(NC(=O)C4CC4)cc3)n2)n[nH]1 [tozasertib]
In short: as §1

doramapimod = compound: Cc1ccc(-n2nc(C(C)(C)C)cc2NC(=O)Nc2ccc(OCCN3CCOCC3)c3ccccc23)cc1 [doramapimod]
In short: as §1

bafetinib = compound: Cc1ccc(NC(=O)c2ccc(CN3CC[C@H](N(C)C)C3)c(C(F)(F)F)c2)cc1Nc1nccc(-c2cncnc2)n1 [bafetinib]
In short: as §1

[2] = compound: Cc1cccc(CC(=O)N2CCc3c2ccc(-c2cn(C)c4ncnc(N)c24)c3F)n1
In short: as §1

Measured: log2 fold change

CELF1 isoform 4 (UniProt Q92879)
inactive: lapatinib 0.011 | pictilisib 0.023 | crizotinib 0.032 | [1] 0.021 | duvelisib -0.036 | gandotinib -0.028 | tozasertib 0.019 | bafetinib -0.09 | [2] -0.018
active: doramapimod -0.605

CCNH (UniProt P51946)
inactive: lapatinib 0.005 | pictilisib -0.012 | crizotinib 0.012 | [1] 0.026 | duvelisib 0.072 | gandotinib -0.002 | tozasertib 0.013 | doramapimod 0.037 | bafetinib -0.022 | [2] -0.023

CDC42BPA isoform 6 (UniProt Q5VT25)
inactive: lapatinib -0.029 | pictilisib -0.041 | crizotinib -0.061 | [1] 0.024 | duvelisib -0.007 | gandotinib -0.05 | tozasertib 0.032 | doramapimod 0.075 | bafetinib -0.056 | [2] 0.03

CANX (UniProt D6RHJ3)
inactive: lapatinib -0.017

CHD1L (UniProt Q86WJ1)
inactive: lapatinib -0.037 | pictilisib -0.045 | crizotinib -0.115 | [1] -0.011 | duvelisib 0.013 | gandotinib -0.062 | tozasertib 0.052 | doramapimod 0.128 | bafetinib -0.055 | [2] 0.038

CCNA2 (UniProt P20248)
Sequence of UniProt P20248 (P20248 whole entry, looked up): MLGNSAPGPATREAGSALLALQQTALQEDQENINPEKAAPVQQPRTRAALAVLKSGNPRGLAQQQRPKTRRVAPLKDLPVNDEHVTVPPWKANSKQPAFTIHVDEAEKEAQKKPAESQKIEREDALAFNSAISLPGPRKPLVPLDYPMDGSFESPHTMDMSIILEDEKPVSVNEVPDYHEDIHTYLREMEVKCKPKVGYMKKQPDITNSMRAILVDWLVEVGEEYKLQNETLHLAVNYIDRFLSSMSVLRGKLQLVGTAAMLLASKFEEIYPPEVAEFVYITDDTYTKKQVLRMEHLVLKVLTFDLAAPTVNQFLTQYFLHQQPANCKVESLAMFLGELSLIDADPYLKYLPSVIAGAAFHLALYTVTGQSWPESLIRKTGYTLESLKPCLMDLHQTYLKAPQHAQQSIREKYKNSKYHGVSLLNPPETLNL
inactive: lapatinib -0.004 | pictilisib -0.029 | crizotinib -0.035 | [1] -0.092 | duvelisib 0.019 | gandotinib 0.091 | tozasertib -0.073 | doramapimod 0.059 | bafetinib 0.027 | [2] 0.049

C5orf51 (UniProt A6NDU8)
Sequence of UniProt A6NDU8 (A6NDU8 whole entry, looked up): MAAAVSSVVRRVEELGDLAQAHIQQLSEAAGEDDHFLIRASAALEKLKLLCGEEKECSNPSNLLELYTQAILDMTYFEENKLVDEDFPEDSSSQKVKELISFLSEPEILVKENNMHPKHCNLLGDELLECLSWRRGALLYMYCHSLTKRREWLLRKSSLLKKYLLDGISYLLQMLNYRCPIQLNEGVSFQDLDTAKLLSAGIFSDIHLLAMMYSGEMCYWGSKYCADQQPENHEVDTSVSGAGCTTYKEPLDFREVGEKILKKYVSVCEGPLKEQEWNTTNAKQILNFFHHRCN
inactive: lapatinib 0.018 | pictilisib -0.003 | crizotinib -0.024 | [1] 0.039 | duvelisib -0.023 | gandotinib -0.143 | tozasertib -0.037 | doramapimod -0.027 | bafetinib -0.031 | [2] -0.037

CASC4 (UniProt Q6P4E1)
inactive: lapatinib -0.038 | pictilisib 0.069 | crizotinib 0.019 | [1] -0.088 | duvelisib 0.051 | gandotinib 0.016 | tozasertib 0.067 | doramapimod 0.057 | bafetinib -0.045 | [2] 0.02

CDC40 (UniProt O60508)
Sequence of UniProt O60508 (O60508 whole entry, looked up): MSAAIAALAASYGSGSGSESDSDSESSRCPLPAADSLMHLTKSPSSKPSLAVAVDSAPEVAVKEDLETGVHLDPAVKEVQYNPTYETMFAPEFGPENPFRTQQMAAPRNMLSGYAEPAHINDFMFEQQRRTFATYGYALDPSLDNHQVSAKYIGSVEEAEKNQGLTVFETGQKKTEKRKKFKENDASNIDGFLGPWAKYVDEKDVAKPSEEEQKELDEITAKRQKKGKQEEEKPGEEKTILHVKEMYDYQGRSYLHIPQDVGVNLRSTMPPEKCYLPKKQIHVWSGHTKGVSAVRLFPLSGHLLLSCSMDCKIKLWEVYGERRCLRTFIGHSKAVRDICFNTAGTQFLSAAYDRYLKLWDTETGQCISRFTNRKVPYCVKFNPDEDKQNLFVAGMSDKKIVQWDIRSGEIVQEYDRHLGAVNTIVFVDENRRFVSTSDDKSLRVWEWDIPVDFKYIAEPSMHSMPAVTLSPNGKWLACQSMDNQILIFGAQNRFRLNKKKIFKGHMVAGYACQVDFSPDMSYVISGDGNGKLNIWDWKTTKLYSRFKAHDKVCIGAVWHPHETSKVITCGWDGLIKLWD
inactive: lapatinib -0.028 | pictilisib 0.039 | crizotinib -0.053 | [1] -0.027 | duvelisib 0 | gandotinib 0.002 | tozasertib -0.038 | doramapimod -0.005 | bafetinib -0.033 | [2] 0.006

ATAD3B (UniProt Q5T9A4)
Sequence of UniProt Q5T9A4 (Q5T9A4 whole entry, looked up): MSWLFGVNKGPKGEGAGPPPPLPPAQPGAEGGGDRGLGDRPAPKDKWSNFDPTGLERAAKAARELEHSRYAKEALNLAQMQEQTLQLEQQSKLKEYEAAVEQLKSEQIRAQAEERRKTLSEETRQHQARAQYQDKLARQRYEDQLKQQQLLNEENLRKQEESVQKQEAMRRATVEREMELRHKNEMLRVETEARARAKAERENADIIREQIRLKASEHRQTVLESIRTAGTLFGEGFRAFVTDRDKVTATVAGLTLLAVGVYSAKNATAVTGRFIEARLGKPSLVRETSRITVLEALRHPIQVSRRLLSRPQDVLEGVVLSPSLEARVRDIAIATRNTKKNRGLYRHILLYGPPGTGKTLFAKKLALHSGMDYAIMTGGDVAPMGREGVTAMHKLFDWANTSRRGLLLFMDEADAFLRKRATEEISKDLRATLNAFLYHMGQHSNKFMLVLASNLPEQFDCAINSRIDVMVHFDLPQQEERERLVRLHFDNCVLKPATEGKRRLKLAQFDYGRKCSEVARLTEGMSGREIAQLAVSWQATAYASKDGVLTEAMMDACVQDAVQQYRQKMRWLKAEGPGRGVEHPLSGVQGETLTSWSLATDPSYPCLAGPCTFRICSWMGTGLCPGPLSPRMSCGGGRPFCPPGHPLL
active: [1] 0.308
inactive: lapatinib 0.003 | pictilisib -0.035 | crizotinib -0.091 | duvelisib 0.007 | gandotinib -0.169 | tozasertib 0.014 | doramapimod 0.003 | bafetinib -0.074 | [2] -0.129

ATP6V0A2 (UniProt Q9Y487)
active: [1] -0.227
inactive: lapatinib -0.07 | pictilisib -0.047 | crizotinib -0.016 | duvelisib 0.026 | gandotinib 0.108 | tozasertib 0.004 | doramapimod 0.023 | bafetinib -0.046 | [2] 0.13

BET1 (UniProt O15155)
inactive: lapatinib -0.051 | pictilisib -0.034 | crizotinib -0.004 | [1] -0.004 | duvelisib 0.01 | gandotinib -0.006 | tozasertib 0 | doramapimod 0.03 | bafetinib -0.056 | [2] 0.03

CCNYL1 (UniProt Q8N7R7)
inactive: lapatinib 0.018 | pictilisib -0.012 | crizotinib -0.015 | [1] -0.201 | duvelisib -0.003 | gandotinib 0.085 | tozasertib 0.052 | doramapimod -0.004 | bafetinib 0.006 | [2] 0.067

CEPT1 (UniProt Q9Y6K0)
active: [2] 0.223
inactive: lapatinib -0.121 | pictilisib -0.08 | crizotinib -0.122 | [1] -0.106 | duvelisib -0.019 | gandotinib -0.058 | tozasertib 0.025 | doramapimod -0.07 | bafetinib -0.124

C12orf45 (UniProt Q8N5I9)
inactive: lapatinib -0.027 | pictilisib -0.031 | crizotinib 0.042 | duvelisib -0.014 | gandotinib 0.148 | tozasertib -0.044 | doramapimod -0.023 | bafetinib 0.001 | [2] 0.072
active: [1] -0.269

CCDC85B (UniProt Q15834)
inactive: lapatinib 0 | pictilisib -0.042 | crizotinib 0.006 | [1] -0.016 | duvelisib 0.081 | gandotinib -0.032 | tozasertib 0.248 | doramapimod 0.098 | bafetinib 0.054 | [2] 0.011

CAMLG (UniProt P49069)
Sequence of UniProt P49069 (P49069 whole entry, looked up): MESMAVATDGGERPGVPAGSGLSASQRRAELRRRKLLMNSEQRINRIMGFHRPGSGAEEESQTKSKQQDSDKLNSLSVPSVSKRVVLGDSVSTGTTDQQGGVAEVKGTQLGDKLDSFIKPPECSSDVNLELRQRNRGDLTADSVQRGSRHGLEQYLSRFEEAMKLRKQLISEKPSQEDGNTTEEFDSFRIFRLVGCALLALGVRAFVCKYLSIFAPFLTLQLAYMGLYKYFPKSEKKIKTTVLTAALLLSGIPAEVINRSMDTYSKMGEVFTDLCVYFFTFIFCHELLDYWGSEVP
inactive: lapatinib 0.009 | pictilisib -0.039 | crizotinib 0.014 | [1] 0.179 | duvelisib -0.001 | gandotinib -0.058 | tozasertib -0.037 | doramapimod -0.005 | bafetinib 0 | [2] -0.12

C3 (UniProt P01024)
Sequence of UniProt P01024 (P01024 whole entry, looked up): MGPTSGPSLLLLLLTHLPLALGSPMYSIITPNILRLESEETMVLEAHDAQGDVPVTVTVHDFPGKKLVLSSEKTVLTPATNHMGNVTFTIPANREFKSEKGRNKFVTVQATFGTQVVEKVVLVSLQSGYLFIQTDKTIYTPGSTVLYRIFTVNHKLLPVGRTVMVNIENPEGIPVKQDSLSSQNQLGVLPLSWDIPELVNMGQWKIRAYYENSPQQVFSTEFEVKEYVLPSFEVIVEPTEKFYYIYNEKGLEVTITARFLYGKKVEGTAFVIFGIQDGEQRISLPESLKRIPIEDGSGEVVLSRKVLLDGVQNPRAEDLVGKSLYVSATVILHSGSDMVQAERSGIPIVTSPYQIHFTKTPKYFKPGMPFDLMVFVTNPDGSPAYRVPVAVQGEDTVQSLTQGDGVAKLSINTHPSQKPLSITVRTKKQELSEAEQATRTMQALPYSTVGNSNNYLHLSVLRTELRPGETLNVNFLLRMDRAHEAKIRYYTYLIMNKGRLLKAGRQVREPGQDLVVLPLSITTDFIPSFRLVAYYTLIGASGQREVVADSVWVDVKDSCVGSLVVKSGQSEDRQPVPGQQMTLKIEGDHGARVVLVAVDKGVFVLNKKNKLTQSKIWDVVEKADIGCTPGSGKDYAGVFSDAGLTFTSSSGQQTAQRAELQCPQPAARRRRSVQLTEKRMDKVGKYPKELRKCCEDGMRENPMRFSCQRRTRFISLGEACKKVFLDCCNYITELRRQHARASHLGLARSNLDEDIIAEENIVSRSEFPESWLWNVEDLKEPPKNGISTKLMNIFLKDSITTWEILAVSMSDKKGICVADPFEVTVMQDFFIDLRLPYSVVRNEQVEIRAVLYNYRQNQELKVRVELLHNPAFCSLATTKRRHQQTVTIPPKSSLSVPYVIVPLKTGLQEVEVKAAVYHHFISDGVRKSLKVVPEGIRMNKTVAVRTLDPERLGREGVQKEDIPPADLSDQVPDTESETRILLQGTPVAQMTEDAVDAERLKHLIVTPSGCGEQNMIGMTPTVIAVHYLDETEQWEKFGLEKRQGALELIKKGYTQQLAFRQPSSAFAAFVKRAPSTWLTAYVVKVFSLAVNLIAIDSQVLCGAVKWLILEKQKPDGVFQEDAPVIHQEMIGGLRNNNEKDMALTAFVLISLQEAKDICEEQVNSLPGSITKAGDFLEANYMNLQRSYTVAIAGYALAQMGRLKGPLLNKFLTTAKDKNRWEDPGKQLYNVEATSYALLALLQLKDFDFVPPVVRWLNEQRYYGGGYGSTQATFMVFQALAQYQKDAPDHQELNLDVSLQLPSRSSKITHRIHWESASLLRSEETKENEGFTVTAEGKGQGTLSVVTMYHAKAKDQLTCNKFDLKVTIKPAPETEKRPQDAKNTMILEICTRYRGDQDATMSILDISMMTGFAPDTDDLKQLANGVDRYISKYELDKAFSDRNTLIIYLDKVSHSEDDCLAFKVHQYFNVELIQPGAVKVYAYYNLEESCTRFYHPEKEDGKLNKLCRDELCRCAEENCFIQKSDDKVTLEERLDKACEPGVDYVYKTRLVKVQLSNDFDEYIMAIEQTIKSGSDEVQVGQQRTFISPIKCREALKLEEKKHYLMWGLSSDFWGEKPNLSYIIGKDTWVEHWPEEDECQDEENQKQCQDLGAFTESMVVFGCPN
inactive: lapatinib 0.011 | pictilisib -0.01 | crizotinib 0.042 | [1] -0.095 | duvelisib -0.073 | gandotinib 0.044 | tozasertib 0.068 | doramapimod -0.006 | bafetinib 0.019 | [2] 0.019

CDKN2AIP (UniProt Q9NXV6)
Sequence of UniProt Q9NXV6 (Q9NXV6 whole entry, looked up): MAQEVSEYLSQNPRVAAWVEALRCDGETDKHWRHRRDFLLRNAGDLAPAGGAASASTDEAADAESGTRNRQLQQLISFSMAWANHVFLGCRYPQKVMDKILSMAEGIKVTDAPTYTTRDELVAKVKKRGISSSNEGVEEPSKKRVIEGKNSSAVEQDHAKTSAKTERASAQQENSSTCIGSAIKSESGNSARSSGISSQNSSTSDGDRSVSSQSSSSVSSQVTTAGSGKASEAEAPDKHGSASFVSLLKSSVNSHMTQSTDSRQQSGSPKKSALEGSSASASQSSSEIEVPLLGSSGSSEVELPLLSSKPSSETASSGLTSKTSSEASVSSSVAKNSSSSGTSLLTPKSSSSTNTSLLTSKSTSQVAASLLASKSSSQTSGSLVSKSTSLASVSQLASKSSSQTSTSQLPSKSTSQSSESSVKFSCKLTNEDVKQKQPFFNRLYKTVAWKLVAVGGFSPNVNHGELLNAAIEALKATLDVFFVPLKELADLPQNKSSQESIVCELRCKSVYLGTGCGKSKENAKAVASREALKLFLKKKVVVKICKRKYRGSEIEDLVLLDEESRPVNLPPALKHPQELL
inactive: lapatinib -0.015 | pictilisib -0.036 | crizotinib 0.024 | [1] -0.04 | duvelisib 0.017 | gandotinib 0.08 | tozasertib -0.034 | doramapimod 0.043 | bafetinib 0.016 | [2] 0.026

BOLA2 (UniProt Q9H3K6)
inactive: lapatinib -0.038 | pictilisib -0.035 | crizotinib 0.02 | duvelisib 0.03 | gandotinib -0.088 | tozasertib 0.069 | doramapimod 0.033 | bafetinib 0.094 | [2] -0.064
active: [1] 0.46

ATXN2 (UniProt Q99700)
inactive: lapatinib 0.006 | pictilisib -0.042 | crizotinib 0.028 | [1] 0.019 | duvelisib 0.025 | gandotinib 0.001 | tozasertib 0.011 | doramapimod 0.017 | bafetinib -0.012 | [2] -0.006

ATP9B (UniProt O43861)
inactive: lapatinib -0.063 | pictilisib -0.269 | crizotinib 0.032 | [1] -0.181 | duvelisib -0.005 | gandotinib -0.037 | tozasertib 0.017 | doramapimod 0.136 | [2] 0.242
active: bafetinib 0.446

BLOC1S6 (UniProt Q9UL45)
inactive: lapatinib -0.018 | pictilisib -0.037 | crizotinib 0.062 | [1] 0.048 | duvelisib 0.021 | gandotinib 0.031 | tozasertib -0.11 | doramapimod -0.011 | bafetinib 0.033 | [2] -0.066

BPHL (UniProt Q86WA6)
Sequence of UniProt Q86WA6 (Q86WA6 whole entry, looked up): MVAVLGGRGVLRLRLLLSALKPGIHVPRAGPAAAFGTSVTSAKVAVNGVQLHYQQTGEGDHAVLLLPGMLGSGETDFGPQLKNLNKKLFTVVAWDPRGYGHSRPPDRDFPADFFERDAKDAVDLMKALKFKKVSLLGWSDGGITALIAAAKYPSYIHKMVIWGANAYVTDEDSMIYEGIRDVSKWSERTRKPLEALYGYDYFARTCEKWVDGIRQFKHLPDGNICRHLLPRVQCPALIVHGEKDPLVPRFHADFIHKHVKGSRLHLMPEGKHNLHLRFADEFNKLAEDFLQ
active: pictilisib -0.366
inactive: lapatinib -0.099 | crizotinib 0.099 | [1] 0.051 | duvelisib 0.061 | gandotinib -0.077 | tozasertib 0.034 | doramapimod -0.003 | bafetinib 0.132 | [2] -0.058

CAMK2G isoform 8 (UniProt Q13555)
inactive: lapatinib -0.013 | pictilisib -0.008 | crizotinib -0.177 | [1] -0.053 | duvelisib -0.083 | gandotinib 0.085 | tozasertib -0.037 | doramapimod -0.049 | bafetinib 0.001 | [2] -0.07

C1orf112 (UniProt Q9NSG2)
inactive: lapatinib 0.018 | pictilisib -0.004 | crizotinib -0.055 | [1] -0.073 | duvelisib -0.035 | gandotinib 0.232 | tozasertib -0.091 | doramapimod 0.021 | bafetinib 0.005
active: [2] 0.279

CCDC25 (UniProt Q86WR0)
Sequence of UniProt Q86WR0 (Q86WR0 whole entry, looked up): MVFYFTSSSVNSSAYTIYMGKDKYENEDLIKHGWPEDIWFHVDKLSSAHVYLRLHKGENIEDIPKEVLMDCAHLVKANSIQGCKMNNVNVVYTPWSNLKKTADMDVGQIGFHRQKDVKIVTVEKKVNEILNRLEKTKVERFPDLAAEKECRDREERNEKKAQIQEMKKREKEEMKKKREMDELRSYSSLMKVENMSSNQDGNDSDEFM
active: [1] 0.487
inactive: lapatinib -0.028 | pictilisib -0.001 | crizotinib -0.015 | duvelisib 0.011 | gandotinib -0.062 | tozasertib -0.021 | doramapimod 0.065 | bafetinib 0.008 | [2] -0.095

AUH (UniProt Q13825)
inactive: lapatinib 0.165 | pictilisib -0.131 | crizotinib 0.012 | [1] 0.144 | duvelisib 0.135 | gandotinib -0.117 | doramapimod 0.023 | bafetinib -0.003 | [2] -0.345
active: tozasertib 0.455

CAMKK1 isoform 2 (UniProt Q8N5S9)
active: gandotinib 0.424
inactive: lapatinib 0.061 | pictilisib -0.074 | crizotinib -0.023 | [1] 0.032 | duvelisib -0.069 | tozasertib -0.067 | doramapimod 0.016 | bafetinib -0.021 | [2] -0.033

CHCHD2 (UniProt Q9Y6H1)
inactive: lapatinib 0.035 | pictilisib 0 | crizotinib 0.119 | [1] 0.044 | duvelisib -0.008 | gandotinib 0.021 | tozasertib 0.102 | doramapimod -0.021 | bafetinib 0.288 | [2] -0.138
